Hits are enriched below; roughly 2.2% of the tested compounds scored in any of these assays.
HTR2A ag: mouse Htr2a agonists via beta-arrestin recruitment, primary screen, cell-based, luminescence; 5-hydroxytryptamine receptor 2A (Mus musculus), P35363; CHO-K1 mHTR2A beta-arrestin complementation; percent of 30 µM serotonin response; activation, % at 7.6 µM; 360,000 compounds, 0.66% hits; AID 624169, 2012;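 active means activation above a run cutoff, the mean activation of all tested compounds plus 3 SD, cut at about 14% in these data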;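 further: 0% = plate median of compound wells and 100% = 30 µM serotonin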
VLA-4 inh: inhibition in human VLA-4 binding assay, primary screen, VLA-4 allosteric modulator project, MLPCN library, flow cytometry, VLA-4 expressing cells. 330,000 compounds, 0.2% hits. ligand binding flow cytometry. Integrin alpha-4 (Homo sapiens), P13612. inhibition, % (about 7 µM as worked out from the volumes in the protocol); in the data active means inhibition above about 50%
Exocytosis inh: LAMP-1 surface exposure blockers, TALL-104 cells – cell-based, flow cytometry, MLPCN library, primary screen; 360,000 compounds, 0.66% hits; TALL-104 LAMP-1 surface exposure; cells stimulated with thapsigargin and PMA; inhibition, % at 10 µM;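 active means inhibition above about 55%, limit read from the data; inconclusive means no clear call, values can overlap the other calls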
V-ATPase pH: regulators of yeast V-ATPase proton pumping, primary screen, pHLuorin cytosolic pH fluorescence. S. cerevisiae. AID 504577, 2011. 350,000 compounds, 0.37% hits. response, % at 10 µM; in the data active means response mostly above about 7.3%, no sharp cut-off; inactive means mostly below about 5.4%; further: actives read high
JMJD2C inh: inhibitors of GASC-1 histone demethylase, primary screen, biochemical, fluorescence, DELFIA europium; Lysine-specific demethylase 4C (Homo sapiens), Q9H3R0; GST-JMJD2C(1-420) H3K9me3 demethylation; inhibition, % at 2.35 µM; 330,000 compounds, 0.069% hits;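 active means more than half of a compound's replicate wells show inhibition beyond 50%, single wells judged on their own value; inconclusive means some, but no more than half, of replicates pass 50% inhibition; inactive means no replicate passes 50% inhibition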;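 further: signal counts dimethyl H3K9 product captured on neutravidin plate; 0% = median of DMSO wells and 100% = 0.3 times that DMSO median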
MEX-5 binding: MEX-5 zinc finger RNA-binding disruptors – biochemical, C. elegans, fluorescence polarization, MLPCN library, primary screen; MEX-5/FITC-TCR2 RNA binding; stronger effect = lower value; 300,000 compounds, 0.38% hits; activity score (negative = inhibition of binding), % at 10 µM;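 active means inhibition past about -25% in most replicates, and total fluorescence under double the plate's negative control median, limit read from the data; inconclusive means replicates evenly split on the limit, or fluorescence at least double controls; inactive means too little inhibition in most replicates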;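 further: 0% = DMSO and -100% = 5 µM competing unlabeled TCR2 RNA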
MOR ag counter: OPRM1 agonists via beta-arrestin recruitment, confirmation, counter-screen for mouse HTR2A agonist project, cell-based, luminescence, single concentration; activation, % at 9.3 µM; U2OS OPRM1 beta-arrestin PathHunter; DMSO 0%, DAMGO 9.3 µM 100%; 2,300 compounds, 5.3% hits; shares compounds with HTR2A ag;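 active means mean activation above the mean of DMSO-only wells plus 3 SD, cut at about 0.5% in these data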
Target sequence (P35372 whole entry, looked up): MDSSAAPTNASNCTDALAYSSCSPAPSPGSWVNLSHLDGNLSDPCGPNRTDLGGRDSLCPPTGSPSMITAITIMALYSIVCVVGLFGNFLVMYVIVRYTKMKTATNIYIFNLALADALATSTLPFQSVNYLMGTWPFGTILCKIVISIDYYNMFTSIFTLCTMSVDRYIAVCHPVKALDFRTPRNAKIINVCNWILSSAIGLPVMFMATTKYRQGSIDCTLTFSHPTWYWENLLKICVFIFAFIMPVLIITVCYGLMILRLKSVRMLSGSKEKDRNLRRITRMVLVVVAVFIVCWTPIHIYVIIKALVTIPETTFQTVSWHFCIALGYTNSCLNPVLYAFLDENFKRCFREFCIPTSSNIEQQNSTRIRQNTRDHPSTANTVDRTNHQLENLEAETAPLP
m5-HT2A ag conf: mouse HTR2A agonists, beta-arrestin recruitment, confirmation, cell-based, luminescence, CHO-K1 PathHunter, triplicate; shares compounds with HTR2A ag; DMSO 0%, 30 µM serotonin 100%; activation, % at 7.6 µM; 2,300 compounds, 19% hits; AID 624381, 2012;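 active means mean activation across triplicates above the hit threshold derived in the original primary screen, cut at about 15% in these data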
* marks the source's active call; other numbers are inactive results; ? = inconclusive; nt = no result given.

SMILES	HTR2A ag	VLA-4 inh	Exocytosis inh	V-ATPase pH	JMJD2C inh	MEX-5 binding	MOR ag counter	m5-HT2A ag conf
CCCCCSc1cc(OC)c(CCNC)cc1OC	15*	17	-1	-1	1	1	0	6
COP(=O)(OC)C(NC(=O)/C=C/c1ccccc1)C(Cl)(Cl)Cl (configuration not stated)	19*	-3	-4	0	5	-1	-1	-2
C[C@](N)(CCP(=O)(O)O)C(=O)O	1	8	4	-4	nt	nt	nt	nt
CC(C)CC(C)N (configuration not stated)	0	11	0	2	9	nt	nt	nt
COc1ccc(CCNCc2cccn2C)cc1	28*	3	-2	3	0	-1	0.5*	17*
COc1ccccc1Cn1c(SCC(=O)C(C)(C)C)nc2cc(C(=O)N3CCC4(CC3)OCCO4)ccc2c1=O	nt	-4	nt	nt	0	-1	nt	nt
Cc1nn(Cc2ccccc2)c(Cl)c1C(=O)OCC(=O)N1CCCC1	3	-4	2	3	9	-2	nt	nt
Clc1ccc2[nH]c3c(c2c1)CCNC3	16*	-1	6	3	4	1	0	9
COC(=O)C1=C(c2ccc(OC(F)(F)F)cc2)C[C@@H]2CC[C@H]1N2C(=O)NC1CCCCC1	-9	0	-7	3	2	nt	nt	nt
COc1cccc(CCNCc2c(F)cccc2F)c1	21*	14	0	2	2	2	-1	3
O=[N+]([O-])c1ccc(N2CCNCC2)cc1Sc1ccccn1	25*	-8	1	-4	6	2	-1	10
Nc1cc(N2CCNCC2)ccc1[N+](=O)[O-]	42*	-3	-3	-1	0	-1	0	28*
Cc1cc(C)c2c(ccc3cccc[n+]32)c1	0	2	1	0	-6	1	nt	nt
Oc1ccc(-[n+]2c(-c3ccccc3)cc(-c3ccccc3)cc2-c2ccccc2)cc1	21*	6	28	6	-1	0	0.5*	16*
Cc1cc(O)c2c(C)c(CC(=O)N3C[C@H]4C[C@@H](C3)c3cccc(=O)n3C4)c(=O)oc2c1	19*	46	2	-1	10	0	-1	-3
OC(CN1CCC(c2c[nH]c3ccccc23)CC1)C(F)(F)F (configuration not stated)	-8	-4	-6	3	-2	1	nt	nt
CC(C)[C@@]1(NC(=O)[C@@H]2C[C@@H]3c4cccc5[nH]cc(c45)C[C@H]3N(C)C2)O[C@@]2(O)[C@@H]3CCCN3C(=O)[C@H](Cc3ccccc3)N2C1=O	30*	-197	13	5	-21	1	0	83*
CCC(c1ccc(C)cc1)N1C(=O)C2C3CCC(O3)C2C1=O (configuration not stated)	-2	-3	-4	-2	6	nt	nt	nt
CCC1C2CC3C4N(C)c5ccccc5C45CC(C2C5O)N3C1O (configuration not stated)	0	nt	0	nt	nt	nt	nt	nt
COc1cc(C(=O)N/N=C/C23CC[C@@H](O)CC2(O)CC[C@@H]2[C@@H]3CCC3(C)C(C4=CC(=O)OC4)CCC23O)ccc1O (some centres not stated)	15*	2	-6	-4	10	-2	0	-3
COc1cccc(CNCCc2c[nH]c3ccccc23)c1	32*	3	-5	1	-27	-1	0	34*
CCC1CN1P1(=O)OCC(C)([N+](=O)[O-])CO1 (configuration not stated)	4	nt	-4	-3	nt	nt	nt	nt
Cn1c(=O)cc(SCC(=O)N2CCC3(CC2)OCCO3)c2ccc(Cl)cc21	16*	-10	-7	1	-3	nt	0	-1
COc1ccccc1-c1cc(NC(C)=O)c2ncc(-c3ccccc3)n2c1	-3	nt	54	nt	nt	nt	nt	nt
O=C(NN=Cc1ccc(N(CCCl)CCCl)cc1)c1cc(=O)[nH]c(=O)[nH]1	18*	nt	2	2	nt	nt	-1	-2
SMILES	HTR2A ag	VLA-4 inh	Exocytosis inh	V-ATPase pH	JMJD2C inh	MEX-5 binding	MOR ag counter	m5-HT2A ag conf
Clc1ccc2sc(C3CCNCC3)nc2c1	38*	9	12	-2	-1	2	-1	15*
COC(=O)C1=C(c2cccc(C#N)c2)C[C@@H]2CC[C@H]1N2C(=O)N1CCC(O)CC1	-1	8	5	-3	3	nt	nt	nt
Clc1ccc(N2CCNCC2)nn1	15*	11	-5	-3	-4	nt	-1	0
CC(NCc1ccc(Cl)c(Cl)c1)C(O)c1ccccc1 (configuration not stated)	16*	-1	-2	1	-2	-1	0	-4
COc1ccc(CCNCc2ccsc2)cc1OC	19*	16	-1	-1	7	0	-1	10
O=C1OC(c2ccc(Cl)cc2)=N/C1=C\N1CC2CC(C1)c1cccc(=O)n1C2 (configuration not stated)	2	4	-5	1	2	1	nt	nt
COc1ccc(C(=O)N/N=C/C23CC[C@@H](O)CC2(O)CC[C@@H]2[C@@H]3CCC3(C)C(C4=CC(=O)OC4)CCC23O)cc1 (some centres not stated)	-1	3	6	-3	8	0	nt	nt
N/C(=N\[N+](=O)[O-])NCCCC(NC(=O)CNC(=O)c1ccccc1)C(=O)O (configuration not stated)	1	7	2	0	-39	-2	nt	nt
CC(N)Cc1c[nH]c2ccc(Cl)cc12 (configuration not stated)	80*	6	6	-8	15	-1	0	55*
Cc1[nH]c2ccc(OC(F)(F)F)cc2c1CCNCc1cccc([N+](=O)[O-])c1	-5	39	24	2	39	0	nt	nt
C[C@@H]1CN([C@H](C)CO)C(=O)CCCn2nncc2CO[C@H]1CN(C)C(=O)Oc1ccc2ccccc2c1	2	nt	2	6	nt	nt	nt	nt
COc1cc(C=NNC(=S)Nc2ccc(S(=O)(=O)N3CCCCC3)cc2)cc(OC)c1OC	-4	nt	0	3	nt	nt	nt	nt
CN(C)[C@@H]1C(=O)C(C(N)=O)=C(O)[C@@]2(O)C(=O)C3=C(O)c4c(O)cccc4[C@@](C)(O)C3C[C@@H]12 (some centres not stated)	8	-47	-9	-5	31	-9	nt	nt
O=C(O)C(Cl)(Cl)Cl	23*	39	-6	nt	18	1	0	4
